ELG1 genotox – induces genotoxicity in HEK293T cells with luciferase-tagged ELG1; 330,000 tested, 1.3% active; HEK293T ELG1-luciferase reporter, luminescence, 16 h; Potency, µM (doses to about 46 µM), for the others: at the highest dose activity change, positive = activation, most hits filed as activators; note: % of control where 0% means no effect; nearly all actives have a fitted effect of over 60% in size
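16 hr compound incubation (37 °C, 5% CO2) of HEK293T cells carrying luciferase-tagged ELG1; luciferase then measured by ONE-Glo luminescence after 30 min at RT.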
FLuc counter – firefly luciferase modulation, counter-screen for miR-21 project; 360,000 tested, 6.9% active; AID 588342; purified FLuc, Km substrates, luminescence inhibition; P08659; Potency, µM (series often up to 57.5 µM), without a hit: at the top dose activity change, negative = inhibition, hits mostly inhibitors;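 note: plate controls were vehicle for no effect and reference inhibitor for full effect; nearly all actives have a fitted effect of over 55% in size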
Target sequence (P08659 whole entry, looked up): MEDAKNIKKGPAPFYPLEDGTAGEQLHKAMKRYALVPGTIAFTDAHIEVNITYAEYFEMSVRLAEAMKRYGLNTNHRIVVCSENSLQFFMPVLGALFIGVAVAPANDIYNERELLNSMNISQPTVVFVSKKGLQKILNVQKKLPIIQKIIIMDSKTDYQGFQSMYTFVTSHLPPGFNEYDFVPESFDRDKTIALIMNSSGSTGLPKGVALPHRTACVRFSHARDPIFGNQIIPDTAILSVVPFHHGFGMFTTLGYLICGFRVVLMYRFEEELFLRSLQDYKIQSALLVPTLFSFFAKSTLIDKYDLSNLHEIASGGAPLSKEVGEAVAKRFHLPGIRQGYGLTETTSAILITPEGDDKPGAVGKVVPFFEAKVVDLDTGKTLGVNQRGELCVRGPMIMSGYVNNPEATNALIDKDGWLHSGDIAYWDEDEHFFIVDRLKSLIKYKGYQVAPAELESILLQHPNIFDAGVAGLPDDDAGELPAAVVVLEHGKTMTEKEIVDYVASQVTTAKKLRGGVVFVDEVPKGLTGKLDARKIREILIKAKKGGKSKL
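Purified P. pyralis luciferase, 10 nM final, with Km-level 10 uM D-luciferin and 10 uM ATP in 50 mM Tris acetate pH 7.5, 10 mM Mg acetate, 0.01% Tween-20, 0.05% BSA; 6-point qHTS titration about 60 µM downward; luminescence read.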
NPC1 promoter act – activates the NPC1 promoter. Huh7 NPC1 promoter luciferase reporter, 24 h. Potency, µM (highest dose often 9.22 µM), for inactives: at the top dose activation, actives largely listed as activators. 320,000 tested, 2.4% active. AID 485313; note: % of control where 0% means no effect; nearly all actives have a fitted effect of over 60% in size
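Huh7 reporter cells (NPC1 promoter driving luciferase) are dosed with compound for 24 h at 37 °C, 5% CO2; luciferase detection reagent is then added and luminescence measured after 10 min at ambient temperature.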
ELG1 repair inh – inhibitors of ELG1-dependent DNA repair in HEK293T cells; HEK293T ELG1-luciferase reporter, luminescence, 16 h; DNA damage induced by 5-fluorouridine; 330,000 tested, 2.3% active; AID 504467; Potency, µM (titrated, usually from 46.1 µM), inactives show at the top dose activity change, negative = inhibition, most hits filed as inhibitors; note: % is set by controls: 0 for no effect and ±100 for the full control effect; nearly all actives have a fitted effect of over 55% in size
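Step one: seed 2,000 cells per well. Step two: pin-transfer compound or DMSO alongside 5-fluorouridine. Step three: incubate 16 hr, 37 °C, 5% CO2. Step four: add ONE-Glo, wait 30 min, read luminescence.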
SMN2 splice enh – increases expression of the SMN2 splice variant; HEK293 SMN2-luciferase splicing reporter, luminescence, 30-36 h; Potency, µM (highest dose often 46.1 µM), for the others: at the top dose activity change, positive = activation, hits mostly activators; 210,000 tested, 2.8% active; note: % of control where 0% means no effect; nearly all actives have a fitted effect of over 55% in size
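HEK293 cells carry an SMN2 minigene-luciferase reporter in which exon 7 inclusion puts luciferase in frame. Cells were seeded at 2000 cells/well, attached for 10-12 hours, then exposed to compounds for 30-36 hours at 37C before ONE-Glo luminescence.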
Rab9 promoter act – activates the Rab9 promoter | 320,000 tested, 2.8% active | Huh7 Rab9 promoter-luciferase reporter, luminescence, 24 h | Potency, µM (top dose mostly 9.22 µM), without a hit: at the top dose activation, negative = inhibition, hits mostly activators; note: % of control where 0% means no effect; nearly all actives have a fitted effect of over 60% in size
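Quantitative HTS format; Huh7 Rab9-luciferase reporter cells (1500/well) receive compound 2 h post-plating, incubate 24 h at 37 °C, then get luciferase reagent for 10 min before luminescence reading.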
Starred values were filed as active, the others as inactive; u = inconclusive; x = no result shown; [ ] = another dose, or the depositor's remark. Sampled rows, rich in hits. Any-hit rate of the full collection: about 9.3%. Calls come from the whole dose curve; as a rule, active = well fitted curve in the direction sought with a large enough effect; inconclusive = small, poorly fitted or top-dose-only effect, or another doubt; inactive = no such curve, though single readings can be large; an effect the other way counts as inactive or inconclusive. Potency is the fitted concentration of half-maximal effect.

SMILES	ELG1 genotox	FLuc counter	NPC1 promoter act	ELG1 repair inh	SMN2 splice enh	Rab9 promoter act
Cc1ccnc(NC(=O)c2cc(F)c(F)cc2Cl)n1	0%	6%	-6%	7%	x	0%
O=C(Cn1nnc(-c2ccc(N3CCOCC3)cc2)n1)OC1CCCCC1	-3%	12µM*	-6%	2%	-26%	3%
O=C(O)c1ccc(NC(=O)c2cccc(C(=O)Nc3ccc(C(=O)O)cc3)c2)cc1	0%	-15%	-4%	13%	x	3%
Cc1cc(=O)oc(C)c1C(=O)OCC(=O)c1ccc2ccccc2c1	1%	3.4µM*	15%	u	-21%	12%
COc1ccccc1NC(=O)C(=O)N/N=C/c1cccs1	u	9.5µM*	26%	u	10%[1.84 µM]	u
Cc1ccc2nc(-c3ccc(S(=O)(=O)N4CCCCC4)cc3)cn2c1	12%	-20%	2%	u	x	29%
CCCC(=O)Nc1ccc(S(=O)(=O)Nc2cc(C)nc(C)n2)cc1	6%	1%	-2%	-1%	4%	7%
O=C(Nc1ccc(Cl)cc1)OCc1cn(-c2ccc(Cl)cc2)nn1	3%	u	0%	u	10%	9%
O=S1(=O)CCC(=Nc2ccc(Cl)cc2)c2ccsc21	-3%	5%	-2%	-8%	-6%	-8%
Cc1ccc(NC(=O)c2ccc3c(O)c(S(=O)(=O)c4ccccc4)c(=O)[nH]c3c2)cc1Cl	x	11µM*	x	x	x	x
O=C(/C=C/c1ccccc1)CC(O)(c1ccccc1)C(F)(F)F (stereo unspecified)	-25%	-2%	-2%	u	-17%	-1%
COc1cc(NC(=O)c2ccccc2Cl)c(OC)cc1NC(=O)CN1CCCCC1	0%	-7%	-1%	1%	x	-1%
COc1cc(/C=N/Nc2nncc3ccccc23)cc(OC)c1OC	u	8.5µM*	1.6µM*	u	x	u
CCN(CC)S(=O)(=O)c1cccc(C(=O)NC(C(=O)Nc2nnc(C)s2)C(C)C)c1 (stereo unspecified)	-3%	3%	0%	-30%	-15%	-4%
Cn1ccc(C(=O)N/N=C/c2ccccc2[N+](=O)[O-])n1	17%	u	u	u	x	u
CC(C)(C)c1ccc(NC(=O)c2ccsc2)cc1	u	1.1µM*	0.45µM*	u	x	0.4µM*
CSc1ccccc1NC(=O)Nc1cccc(Cl)c1Cl	2%	2%	0%	u	12%	1%
Cc1cc(-c2ccccc2)nc(N/N=C/c2ccccc2F)n1	3%	11µM*	u	u	x	u
O=C(/C=C/c1c(F)cccc1Cl)c1ccc(O)cc1	4%	11µM*	0%	18%	x	0%
N#C/C(=C\c1cccs1)C(=O)NCc1ccccc1	6%	-12%	0%	20%	11%	0%
COc1cc(C(=O)Nc2nc3ccc(S(C)(=O)=O)cc3s2)cc(OC)c1C	-2%	-10%	0%	u	x	1%
CCn1ccc(C(=O)NC2=NCCS2)n1	6%	-16%	-2%	u	44%	15%
CN1CCC(NCCC(c2ccc(F)cc2)c2ccc(Cl)cc2)CC1 (stereo unspecified)	-11%	1%	-1%	u	x	-15%
COC(CNC(=O)c1ccc2nc(-c3ccccc3)c(-c3ccccc3)nc2c1)OC	-4%	-14%	-2%	u	-10%	-3%
O=c1c2ccccc2nnn1CSc1nnc2sc3ccccc3n12	u	1.9µM*	0.4µM*	u	2.2µM*	0.32µM*
SMILES	ELG1 genotox	FLuc counter	NPC1 promoter act	ELG1 repair inh	SMN2 splice enh	Rab9 promoter act
CCc1ccc2[nH]c(=O)c(C3C(C#N)=C(N)Oc4c3ccc3cccnc43)cc2c1 (stereo unspecified)	2%	4%	-4%	12µM*	-13%	3%
CCN(CC)c1nc(C)nc2c1cnn2CCc1ccccc1	12µM*	19µM*	u	u	22µM*	u
CC(C)CNS(=O)(=O)c1ccc(N2CCCCS2(=O)=O)cc1	x	3%	x	x	x	x
CCOc1ccc(CCNC(=O)c2ccc(CS(=O)Cc3ccccc3Cl)o2)cc1 (stereo unspecified)	-7%	24µM*	13%	23µM*	x	8%
Cc1snc(SCc2ccc(F)cc2)c1C#N	4%	-12%	3%	u	x	-2%
O=C(c1cccc(N2C(=O)C3C4C=CC(C4)C3C2=O)c1)N1CCCc2ccccc21 (stereo unspecified)	0%	-11%	-1%	-24%	-14%	-1%
N=c1oc2ccccc2cc1C(=O)Nc1cccc(F)c1	u	0.3µM*	3.2µM*	u	x	u
CCC(=O)N(C)CCc1cc2c(c(OC)c1/C=N/Nc1ccc(C(=O)O)cc1)OCO2	17%	u	0%	10%	x	1%
CC1(C)Cc2c(sc3c2c(=N)n(Cc2ccco2)c(=O)n3Cc2ccc(Cl)cc2)CO1	-16%	1%	1%	5.8µM*	-11%	3%
O=C(NCCc1ccccc1)C(=O)NC1CCCCC1	11%	-1%[2.3 µM]	3.5µM*	u	58%	3.2µM*
O=C(Nc1ccc(F)cc1)c1ccc(Br)c(S(=O)(=O)N2CCOCC2)c1	-3%	-8%	-2%	15µM*	x	-12%
O=C(O)CC(C(=O)O)c1cn(Cc2ccccc2)c2ccccc12 (stereo unspecified)	1%	3%	0%	-1%	0%	-1%
COc1ccc(CCNC(=O)CSc2nc3[nH]ncc3c(=O)n2-c2ccccc2Br)cc1OC	1%	-2%	-2%	16%	-22%	-1%
O=C(NCc1ccncc1)Nc1ccc(F)cc1	-1%	0%	0%	2%	-12%	3%
COc1ccc(C2C(C(=O)O)CC(=O)N2c2ccc(OC)cc2)cc1 (stereo unspecified)	0%	-1%	-4%	3%	-3%	-2%
Cc1ccc(NC(=O)COC(=O)CCC(=O)c2ccc(Cl)cc2)cc1S(=O)(=O)N(C)C	3%	u	-2%	18%	x	-3%
O=C(N/N=C/c1cc(Br)c(Br)o1)c1ccc2c(c1)OCCO2	5%	12µM*	u	u	x	2.5µM*
CCOC(=O)c1c(NC(=O)CC)sc2c1CCN(Cc1ccccc1)C2	-3%	6%	-6%	-4%	x	4%
COC(=O)c1nc(NC(=O)C(C)(C)C)n[nH]1	5%	24µM*	-2%	u	2%	-4%
CO/N=C/c1ccc(N2CCN(C(=O)c3ccc(C)cc3)CC2)c([N+](=O)[O-])c1	2%	1%	1%	21µM*	-13%	0%
CSc1ccccc1OCc1cc(C(=O)NCC(C)(C)N2CCOCC2)no1	-6%	0%	0%	-8%	x	0%
O=C(COc1ccccc1)N1CCN(c2ccccc2)CC1	1%	4%	-1%	4%	-27%	0%
COc1cc2nc(/C=C/c3cc(OC)c(OC)c(OC)c3)sc2cc1SC	-6%	2%	-26%	12µM*	-24%	-19%

High-throughput results (PubChem)
